The values that follow come from PubChem BioAssay (NCATS).

Test [1] is described as follows: Quantitative High-Throughput drug screen in 47 multiple myeloma cell lines against the NCATS MIPE library collection: PE2_PLB cell viability assay (AID 1919869). Also: nearly all actives have a fitted effect of over 35% in size. Also: potency is read from the fitted curve at half-maximal effect. Put shortly: (§1)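 500 cells/well per myeloma line exposed to pinned MIPE 4.0 compounds for 48 h at 37 °C, 5% CO2. Viability read as ATP by CellTiter-Glo luminescence, normalised to DMSO-only (100%) and media-only (0%) wells.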

Test [2] in a line: Quantitative High-Throughput drug screen in 47 multiple myeloma cell lines against the NCATS MIPE library collection: RPMI8226_ATCC cell viability assay (AID 1919871). Also: nearly all actives have a fitted effect of over 30% in size. Also: potency is read from the fitted curve at half-maximal effect. In short, it runs like this: as §1
Test [3] can be described thus: Quantitative High-Throughput drug screen in 47 multiple myeloma cell lines against the NCATS MIPE library collection: KMS28BM_JCRB cell viability assay (AID 1919874). Also: nearly all actives have a fitted effect of over 35% in size. Also: potency is read from the fitted curve at half-maximal effect. Put shortly: as §1
Test [4] can be described thus: Quantitative High-Throughput drug screen in 47 multiple myeloma cell lines against the NCATS MIPE library collection: OPM2_DSMZ cell viability assay (AID 1919872). Also: nearly all actives have a fitted effect of over 30% in size. Also: potency is read from the fitted curve at half-maximal effect. In short, it runs like this:
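Approved and investigational drugs from MIPE 4.0 were added by pin tool to 500 cells per well. After 48 hours at 37C, ATP-based CellTiter-Glo luminescence indicated remaining viability.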

Test [5] can be described thus: Quantitative High-Throughput drug screen in 47 multiple myeloma cell lines against the NCATS MIPE library collection: VP6_DJ cell viability assay (AID 1919867). Also: potency is read from the fitted curve at half-maximal effect; nearly all actives have a fitted effect of over 40% in size. Put shortly:
as §1

A short description of test [6]: Quantitative High-Throughput drug screen in 47 multiple myeloma cell lines against the NCATS MIPE library collection: PCM6_Riken cell viability assay (AID 1919870). Also: nearly all actives have a fitted effect of over 30% in size. Also: potency is read from the fitted curve at half-maximal effect. In short, it runs like this:
as §1

The nature of test [7]: Quantitative High-Throughput drug screen in 47 multiple myeloma cell lines against the NCATS MIPE library collection: KMS11_JCRBsus cell viability assay (AID 1919873). Also: nearly all actives have a fitted effect of over 50% in size. Also: potency is read from the fitted curve at half-maximal effect. In short, it runs like this:
as §1

Test [8] is described as follows: Quantitative High-Throughput drug screen in 47 multiple myeloma cell lines against the NCATS MIPE library collection: UTMC2_PLB cell viability assay (AID 1919868). Also: nearly all actives have a fitted effect of over 55% in size. The conditions noted are these: CellTiter-Glo ATP luminescence, 48 h; viability (% of DMSO control): at 45.8 µM (top of the series). In short, it runs like this: as §1
Test [9] addresses Cytochrome P450 2C19 (Homo sapiens) (UniProt P33261). The experiment in a line: qHTS for inhibitors of CYP2C19 against the NCATS DSHEA and TCM libraries (AID 1919974).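 Also: luminescence from luciferin released by CYP2C19 oxidation of a pro-luciferin substrate; potency is read from the fitted curve at half-maximal effect.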 The conditions noted are these: CYP2C19 enzyme inhibition, luminescence qHTS. Put shortly:
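Luminescent P450-Glo format: compounds preincubated 15 min with enzyme and luciferin substrate, reaction run 30-45 min after NADPH regeneration solution. Intraplate controls: ketoconazole for CYP3A4 and CYP2C19, sulfaphenazole for CYP2C9.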
For orientation: In qHTS, concentration-response curves come from the screen itself.

A short description of test [10]: KB-3-1 P-gp reporter qHTS against the NCATS DSHEA and TCM libraries (AID 1919975). Also: 0% is about no effect. Put shortly:
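72 h exposure of KB-3-1 cells (DMEM, 10% FBS) to DSHEA/TCM samples, concentration-response; cell viability measured as CellTiter-Glo luminescence after 30 min at room temperature.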

Test [11] is described as follows: qHTS Counterscreen for compound interference against the NCATS DSHEA and TCM libraries (AID 1919978). Also: % of control where 0% means no effect. The conditions noted are these: firefly luciferase detection reagent interference, luminescence. In short, it runs like this: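 Read-out is luminescence after 30 min at RT with luciferin detection reagent. Before that, compounds (19.5 nM to 39.8 uM final) sat 15 min at RT with 1 uM D-luciferin or 100 mM potassium phosphate buffer. PTC124 served as intraplate control.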

A short description of test [12]: Dual reporter qHTS for agonist of Pregnane X Receptor (hPXR) against the NCATS DSHEA and TCM libraries: Fluorescence readout (AID 1920058). Also: 0% is about no effect. In short, it runs like this:
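hPXR-Luc HepG2 cells, 2000/well in charcoal-stripped serum, attached 5 h, dosed for ~24 h at 37 °C. Fluorescence read is CellTiter-Fluor viability (Ex/Em 405/540 nm); rifampicin positive, tetraoctyl ammonium bromide (92 µM) cytotoxicity controls.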

The target of test [13] is Nuclear receptor subfamily 1 group I member 2 (Homo sapiens) (UniProt O75469). The experiment in a line: Dual reporter qHTS for agonist of Pregnane X Receptor (hPXR) against the NCATS DSHEA and TCM libraries: Luminescence readout (AID 1920059). Also: potency is read from the fitted curve at half-maximal effect. Put shortly: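 hPXR-Luc HepG2 cells, 2000/well in 5% charcoal-stripped FBS medium, attached 5 h, then exposed 24 h at 37C to compounds. Viability by CellTiter-Fluor, then luciferase luminescence with ONE-Glo.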
Sequence of Nuclear receptor subfamily 1 group I member 2 (Homo sapiens) (O75469 whole entry, looked up): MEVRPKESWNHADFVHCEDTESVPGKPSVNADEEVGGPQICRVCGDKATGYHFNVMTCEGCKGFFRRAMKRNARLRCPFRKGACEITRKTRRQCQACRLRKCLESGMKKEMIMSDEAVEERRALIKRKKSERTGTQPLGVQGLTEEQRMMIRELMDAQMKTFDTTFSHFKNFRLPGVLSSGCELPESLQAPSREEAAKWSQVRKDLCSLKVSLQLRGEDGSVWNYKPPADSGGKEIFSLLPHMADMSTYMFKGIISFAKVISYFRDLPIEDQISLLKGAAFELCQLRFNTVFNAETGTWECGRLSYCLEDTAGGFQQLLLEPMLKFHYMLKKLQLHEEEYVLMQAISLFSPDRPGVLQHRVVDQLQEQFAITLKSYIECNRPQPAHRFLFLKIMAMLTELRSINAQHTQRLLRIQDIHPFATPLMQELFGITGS

Test [14] has the same target. Kind of test: Dual reporter qHTS for antagonist of Pregnane X Receptor (hPXR) against the NCATS DSHEA and TCM libraries: Luminescence Readout (AID 1920060).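 Also: HepG2 cells carrying hPXR luciferase reporter stimulated with rifampicin at 2 µM; 0% is about no effect.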 In short, it runs like this:
(§2)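 In antagonist mode, 2 uM rifampicin was added to hPXR-Luc HepG2 cells alongside test substances, incubated 24 h at 37 C; luminescence gave reporter activity, and CellTiter-Fluor fluorescence (405/540 nm) gave viability.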

Test [15] can be described thus: Dual reporter qHTS for antagonist of Pregnane X Receptor (hPXR) against the NCATS DSHEA and TCM libraries: Fluorescence Readout (AID 1920061). Also: 0% is about no effect. Put shortly: as §2

Structures are written as SMILES. Unmarked numbers belong to inactive results. Inconclusive results are not listed. Active and inactive are the calls of the source. Calls follow the shape of the dose curve; as a rule, active = well fitted curve in the direction sought with a large enough effect; inconclusive = small, poorly fitted or top-dose-only effect, or another doubt; inactive = no such curve, though single readings can be large; an effect the other way counts as inactive or inconclusive.

Sequence of Cytochrome P450 2C19 (Homo sapiens) (P33261 whole entry, looked up): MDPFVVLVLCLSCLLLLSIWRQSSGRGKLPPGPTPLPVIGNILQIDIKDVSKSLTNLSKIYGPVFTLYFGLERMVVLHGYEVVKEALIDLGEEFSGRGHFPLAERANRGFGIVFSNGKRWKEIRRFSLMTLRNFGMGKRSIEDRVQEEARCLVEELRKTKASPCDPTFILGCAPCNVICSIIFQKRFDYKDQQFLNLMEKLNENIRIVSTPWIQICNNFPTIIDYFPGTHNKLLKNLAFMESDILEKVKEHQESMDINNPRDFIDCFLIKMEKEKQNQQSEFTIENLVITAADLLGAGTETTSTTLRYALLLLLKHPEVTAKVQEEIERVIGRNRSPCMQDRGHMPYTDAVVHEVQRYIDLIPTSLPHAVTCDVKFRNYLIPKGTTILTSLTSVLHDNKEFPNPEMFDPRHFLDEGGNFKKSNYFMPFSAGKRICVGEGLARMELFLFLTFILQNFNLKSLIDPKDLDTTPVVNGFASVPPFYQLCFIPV

As for `CCCCCNC(=O)N1CCC(CN(Cc2ccc(Cl)cc2)Cc2ccc([N+](=O)[O-])s2)C1` (stereo not drawn), the Potency in test [1] is 23.5 µM (active); in test [2] it was 26.4 µM (active); in [3] it was 18.7 µM (active).

Turning to `CC[C@]1(O)C[C@@H]2CN(CCc3c([nH]c4ccccc34)[C@@](C(=O)OC)(c3cc4c(cc3OC)N(C=O)[C@@H]3C45CCN4CC=C[C@](CC)([C@H]45)[C@@H](OC(C)=O)[C@]3(O)C(=O)OC)C2)C1` (stereo partly drawn), the Potency is 16.6 µM (active) in test [1] and 23.5 µM (active) in test [4].

Turning to `CC1CCC(C(=O)N(c2cc(C#CC(C)(C)C)sc2C(=O)O)C2CCC(O)CC2)CC1` (stereo not drawn), the Potency in [5] is 26.4 µM (active); in [6], 20.9 µM (active). Moreover, the Potency result in test [4] is “inactive”.

As to `O=C(O)c1ccccc1C(=O)Nc1ccc(-c2ccccc2)cc1`, the Potency entry in [1], in [6], in test [2], in test [4], in test [7] and in test [3] was “inactive” in each case.

In the case of `COC(=O)C1=CO[C@@H](O)[C@@H]2C(CO)=CC[C@@H]12`, the Potency in test [1] and in test [2] was 20.9 µM (active) in each case.

As to `CCOC(CN1C(=O)[C@](CC(=O)Nc2ccc(C)cc2)(NC(=O)Nc2ccc(C)cc2)c2ccccc21)OCC`, the Potency in [5] is 26.4 µM (active); in test [1], 23.5 µM (active); in test [7] it was 26.4 µM (active). Also, in test [4], the Potency result is “inactive”.

Take `CC(C)[C@H](CO)Nc1nc(Nc2ccc(C(=O)O)c(Cl)c2)c2ncn(C(C)C)c2n1`: in test [1], the Potency is 23.5 µM (active).

`C[C@H](NC(=O)c1sccc1OCc1ccc(Cl)cc1)c1ccccc1`: the results for the Potency in test [1], in test [4] and in [7] were 18.7 µM (active), 18.7 µM (active) and 7.43 µM (active), respectively.

For `NC(=O)NN=Cc1ccc([N+](=O)[O-])o1`, the Potency in [5] is 14.8 µM (active). Also, the Potency result in [2], in test [4], in [7] and in test [3] was “inactive” each time.

On to `CN(C)C1CCN(C(=O)c2ccc(NC(=O)Nc3nc(N4CCOCC4)nc(N4CCOCC4)n3)cc2)CC1`, for which the Potency in [2] is 0.0093 µM (active); in test [4], 0.0209 µM (active).

`N[C@@]1(C(=O)O)CS(=O)(=O)[C@H]2[C@H](C(=O)O)[C@H]21`: the Potency entry in test [2], in [4], in test [7] and in test [3] was “inactive” each time.

Consider `COCCCCC(=NOCCN)c1ccc(C(F)(F)F)cc1`, for which the values for the Potency in test [1] and in [4] were 18.7 µM (active) and 16.6 µM (active), respectively.

Take `C[C@H]1[C@H](NC(=O)C(=NOC(C)(C)C(=O)O)c2csc(N)n2)C(=O)N1S(=O)(=O)O`: the Potency result in test [8], in test [1], in [6], in [2], in [4] and in [7] was “inactive” each time. The Potency entry in [3] was “inactive”.

Take `CC1(C)CCC(CN2CCN(c3ccc(C(=O)NS(=O)(=O)c4ccc(NCC5CCOCC5)c([N+](=O)[O-])c4)c(Oc4cnc5[nH]ccc5c4)c3)CC2)=C(c2ccc(Cl)cc2)C1`: the Potency in test [1] was 16.6 µM (active); in test [6], 0.148 µM (active); in [2] it was 14.8 µM (active); in test [4], 20.9 µM (active). Further, in test [7], the Potency result was “inactive”.

In the case of `COc1cccc([C@@H](C)NCCCc2ccccc2Cl)c1`, the Potency result in [2], in [4] and in test [3] was “inactive” in each case.

In the case of `CC(=NNC(=S)N1CCC1)c1ccccn1`, in test [1], the Potency entry was “inactive”. Further, the Potency in [2] is 0.0042 µM (active); in [4], 0.0074 µM (active); in test [7] it was 0.0033 µM (active); in test [3], 0.0083 µM (active).

On to `CCN(CC)CCOc1ccc(C(=C(Cl)c2ccccc2)c2ccccc2)cc1`, for which, in [4], the Potency result was “inactive”. Moreover, the Potency in [3] is 10.5 µM (active).

Regarding `O=C(O)C=Cc1ccc(O)c(O)c1`, in test [1], the Potency was 16.6 µM (active). Besides, the Potency entry in test [6], in test [4] and in test [3] was “inactive” throughout.

As for `O=c1cc(-c2ccc(O)cc2)oc2cc(O)cc(O)c12`, the Potency in test [1] was 20.9 µM (active); in test [2], 23.5 µM (active); in [7], 20.9 µM (active); in test [9], 6.31 µM (active); in test [13], 31.6 µM (active). Moreover, the result in test [10], in test [12], in test [14] and in test [15] was inactive. Moreover, in test [11], the max response is -0.0344%.
